Bioassay records (PubChem BioAssay)
MRP reversal = MRP-mediated drug resistance reversal; H69AR cells + 2 uM doxorubicin, CellTiter-Glo, 72 h; differential viability (reversal), % at 10 µM; hit rate 0.04% among 85,000; AID 602;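 active means viability drop by adding the cancer drug above about 55%, with treated viability meeting a 40% cutoff, limit read from the data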;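 further: viability without doxorubicin minus viability with 2 µM doxorubicin for each compound; larger differential means the compound sensitizes cells more to doxorubicin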
MRP1 act = MRP-1 activation; H69AR cells + doxorubicin, viability rescue, CellTiter-Glo; viability increase, % at 10 µM; hit rate 0.61% among 140,000;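 active means viability gain under doxorubicin at or above a set limit, the compound median plus 3 SD, cut at about 4.7% in these data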;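 further: MRP-1 overexpressing cells given doxorubicin 25 µM after compound pretreatment; 18-22 h compound pretreatment then 72 h with doxorubicin before readout; 0% = doxorubicin-only wells and 100% = vehicle-treated cells without doxorubicin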
Phagocyt inh = blocks phagocytosis by macrophages | J774A.1 macrophage IgG-bead phagocytosis, imaging | inhibition, % at 5 µM | hit rate 0.07% among 110,000;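 active means inhibition above the mean of the plate negative controls plus 5 SD, cut at about 13% in these data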;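 further: phagocytic index as fraction of beads internalized from green versus red external bead signal; plate controls were DMSO negative control for no effect and cytochalasin-D positive control for full effect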
Numbers without * were called inactive; . = no result shown; [ ] = another dose, or the depositor's remark. Most compounds without a hit are left out; they make up all but 0.72% or so of the library.

SMILES	MRP reversal	MRP1 act	Phagocyt inh
Cc1cc(C(=O)COC(=O)CN=C2NS(=O)(=O)c3ccccc32)c(C)n1CCc1ccc(Cl)cc1	.	2	-7
Cc1cc(C(=O)CN2C(=O)NC3(CCCc4sccc43)C2=O)c(C)n1-c1ccccc1 (configuration not stated)	.	4.8*	3
CC(C)NC(=S)N/N=C/c1ccc2c(c1)OCCO2	.	0	-2
Cc1ccc(-c2nc3ccccc3[nH]2)cc1NC(=O)c1sc2cc(Cl)ccc2c1Cl	.	-1	-9
CCNc1ccc(C(=O)OCC(=O)c2cc(C)n(Cc3ccc4c(c3)OCO4)c2C)cc1[N+](=O)[O-]	.	5.2*	-5
Cc1no[n+]([O-])c1COc1ccc(/C=N/n2nnnc2N)cc1	.	-3	-7
COc1ccc(CNc2nc3c(c(=O)n(Cc4ccc(Cl)cc4)c(=O)n3C)n2C)cc1	20	5.5*	0
CCC1SC2=NC(C)=C(C(=O)OC)C(c3ccc(C(=O)OC)cc3)N2C1=O (configuration not stated)	9	4.9*	-2
O=C(Nc1nc(-c2cccs2)c(-c2cccs2)s1)C1(c2ccccc2)CC1	.	5.2*	-16
COc1ccc(OC)c(C2C(C(=O)Nc3nc4ccccc4s3)=C(C)NC3=C2C(=O)CCC3)c1 (configuration not stated)	.	0	-3
CCOC(=O)/C(=N\Nc1ccccc1Cl)N1CCN(Cc2ccccc2)CC1	.	5.1*	-9
CC(SC1=NCCS1)C(=O)Nc1nnc(-c2ccc(F)cc2)s1 (configuration not stated)	-5	-1	0
O=C(/C=C/c1cccs1)N1CCN(c2ccccc2F)CC1	.	-2	-1
O=C(CC1SC(=O)N(Cc2ccccc2)C1=O)Nc1nccs1 (configuration not stated)	.	12*	-4
O=C(Nc1nnc(COc2ccc(Cl)cc2)s1)C1CCCO1 (configuration not stated)	-1	8.9*	0
COc1ccc(C2OCC3(CO2)SC(=O)NC3=O)cc1 (configuration not stated)	.	-2	-8
CC(=O)NC(CC(=O)NC12CC3CC(CC(C3)C1)C2)c1ccccc1 (configuration not stated)	.	-3	-6
CCOC(=O)C1=C(C)NC(C)=C(C(=O)OC)C1c1cccc(Cl)c1Cl (configuration not stated)	-3	-1	.
O=C(CSc1ncn[nH]1)c1ccc2c(c1)OCCO2	3	0	-2
Cc1ccc(C(=O)Nc2nc(C)c(C)s2)o1	4	0	.
COc1ccc(CN2C(=O)c3ccccc3C(/C=N\OCc3ccc(C)cc3)C2=O)cc1 (configuration not stated)	.	-1	.
Cc1ccc(Nc2cc(C)nc(NCc3ccccc3)n2)cc1	.	-5	-8
O=C(CC12CC3CC(CC(C3)C1)C2)N/N=C/c1ccncc1	.	-1	2
O=C(CCn1c(=O)c2sccc2n(CC(=O)OCc2ccccc2)c1=O)NCc1ccccc1	3	-1	0
CC(C)CCn1c(=O)c2ccccc2n2c(COC(=O)c3ccc(S(=O)(=O)N(C)C)cc3)nnc12	-15	.	1
SMILES	MRP reversal	MRP1 act	Phagocyt inh
Cc1c(C(=O)Nc2nnc(C(F)(F)F)s2)oc2ccccc12	-20	8.9*	.
COc1cccc(/C=N/NC(=O)C[n+]2ccccc2)c1O	.	1	-3
Cc1ccc(O)c(-c2cc(C(=O)Nc3ccc(S(=O)(=O)Nc4nc(C)cc(C)n4)cc3)[nH]n2)c1	.	-2	-4
Cc1ccc2nc(SCC(=O)Nc3ccc4sc(C)nc4c3)c(C#N)cc2c1	.	-1	-1
CCC(=O)Nc1ccccc1Oc1ccccc1	0	0	4
COc1ccc2c(c1)c(C(=O)N/N=C/c1ccc(OC)c(OC)c1)c(C)n2C	.	-2	.
COc1ccc(CNC(=O)C(=O)NCC2OCCN2S(=O)(=O)c2cccs2)cc1 (configuration not stated)	.	0	.
NS(=O)(=O)c1cccc(NC(=O)CN2CCN(Cc3ccc4c(c3)OCO4)CC2)c1	.	-2	-9
CC(SC1=NCCS1)C(=O)Nc1nnc(-c2ccc(Br)cc2)s1 (configuration not stated)	-26	5.8*	0
O=C(NNC1=C(C(=O)C(F)(F)F)CCC1)c1cccc(Cl)c1	-23	6.5*	-3
O=C(CSc1nc2ccccc2c(=O)n1-c1ccccc1)N1CCN(CCO)CC1	4	-1	-1
O=C(O)c1cccc(N2C(=O)C3CC=C(Cl)CC3C2=O)c1 (configuration not stated)	-8	10*	0
Cc1ccc(NS(=O)(=O)c2ccc(Cl)c(C(=O)Nc3ccccc3-c3nc4ccccc4[nH]3)c2)cc1C	.	-4	-5
COc1ccc(C2CC(c3ccccc3)=NN2C(=O)CN2N=NC3C(=O)N(c4cccc(F)c4)C(=O)C32)cc1 (configuration not stated)	.	4	-5
CCc1nccn1C(=O)c1cnn2c(C(F)F)cc(-c3ccc(C)cc3)nc12	.	6.0*	-9
Cc1c(CNC2CCCC2)c(C(=O)O)c(C)n1Cc1ccccc1	.	-1	-9
CCNc1oc(-c2cccc3ccccc23)nc1C#N	7	7.3*	2
O=C(NCc1cccnc1)c1cn(CCc2ccccc2)nn1	-4	-2	0
CC(=O)Nc1ccc(C(=O)N(C)C(C(=O)Nc2ccccc2)c2ccccn2)cc1 (configuration not stated)	.	-2	-3
COC(=O)C1=C(C)NC(C)=C(C(=O)OC)C1c1ccccc1OCc1c(C)no[n+]1[O-]	6	9.0*	0
COc1ccc(Cl)cc1C(=O)Nc1ccc2c(c1)OCO2	-6	15*	-1
COCCNc1nc2c(c(=O)n(Cc3ccc(OC)cc3)c(=O)n2C)n1C	8	-1	1
COc1cc(C(=O)NNC2=CC(=O)CC(C)(C)C2)cc(OC)c1OC	.	0	-9
O=C(/C=C/c1ccccc1)n1cnnc1SC/C=C/c1ccccc1	.	4.7*	-10
Cc1nnc(NC(=O)COc2ccccc2)s1	1	5.1*	0
SMILES	MRP reversal	MRP1 act	Phagocyt inh
CCOC(=O)c1c(/N=C/c2cccc(C)c2O)sc2c1CCN(C)C2	.	-3	-6
COc1cccc(C2(CSc3nnc(-c4cc(OC)c(OC)c(OC)c4)o3)OCCO2)c1	.	-5	-1
CCCN1C(=O)/C(=N\OCC(=O)Nc2ccc(C(C)C)cc2)c2ccccc21	.	6.5*	-14
CCN(CC)S(=O)(=O)c1cccc(C(=O)N[C@H](C(=O)OCC(N)=O)C(C)C)c1	2	0	.
O=C(Cc1ccccc1)NC(Nc1ccccc1)C(Cl)(Cl)Cl (configuration not stated)	.	-5	-1
CCOc1ccc2nc(SCC(=O)N3CCCc4ccccc43)sc2c1	.	2	.
Cc1cc(C(=O)CN2C(=O)NC3(CCCCC3)C2=O)c(C)n1-c1ccc2c(c1)OCO2	.	0	-2
Cc1cc(C(=O)Nc2cc(C)n(Cc3ccc(Cl)cc3)n2)no1	-3	0	.
Cc1ccccc1OCCSc1nnc(-c2cccnc2)n1N	.	-1	-5
CCOP(=O)(OCC)C(NC(=O)Nc1cccc(Cl)c1)C(N)=O (configuration not stated)	.	1	-9
O=C(COc1ccccc1N1C(=O)c2ccccc2C1=O)c1ccc(Cl)cc1	.	-1	6.1*[artifact]
CC(NC(=O)C1(C)CC1(Br)Br)C(C)(C)C (configuration not stated)	.	0	.
CC1(C)OC2OC(C(=O)N/N=C/c3cc(Br)ccc3O)C3OC(C)(C)OC3C2O1 (configuration not stated)	.	3	-12
Cc1ccc(S(=O)(=O)Nc2nc3ccccc3nc2NCc2ccc3c(c2)OCO3)cc1C	.	5.9*	-2
O=C(OC1CCc2ccccc2C1=O)c1ccccc1O (configuration not stated)	-8	14*	2
COc1ccc(Cc2nnc(NC(=O)c3c(-c4ccccc4)noc3C)s2)cc1OC	26	9.5*	0
